What all share (assay): NCI-60 one-dose screen, 48 h (100 = growth as untreated, 0 = no growth, -100 = all killed)
Common to all, as to details: 10 µM unless noted

In assay [1] the test system is NCI-H23 lung.
Assay [2] relates to NCI-H322M lung.
The test system of assay [3] is HOP-62 NSCLC.
Assay [4] concerns NCI-H460 lung.
The subject of assay [5] is HOP-92 NSCLC.
For assay [6], the system named is NCI-H522 lung.
Assay [7] has as its system A549/ATCC NSCLC.
For assay [8], the system named is 786-0 renal.
Assay [9] concerns COLO 205 colon.
In assay [10] the test system is DU-145 prostate.
Assay [11] relates to K-562 leukemia.
Assay [12] deals with MALME-3M melanoma.
For assay [13], the system named is MDA-MB-231 breast.
For assay [14], the system named is RXF 393 renal.
Assay [15] concerns SF-268 CNS.
Assay [16] has as its system SF-295 CNS.
Assay [17] has as its system SF-539 CNS.
Assay [18] concerns UACC-257 melanoma.
Assay [19] deals with M14 melanoma.
Assay [20] concerns NCI-H226 lung.

Compounds without any hit were thinned out: in the full panel of roughly 83,000, 20% have a hit.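 Step 1: grow cells in 96-well plates. Step 2: add test compound at a single concentration. Step 3: incubate 48 h. Step 4: record percent growth.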 Values without a mark were called inactive. Activity calls are given as the source filed them. The calls were made as follows: active = growth percent below 10; inactive = the rest.

Regarding `CC1=CCC[C@@H]2C1(C)CC[C@H](C)[C@@]2(C)CC1=CC(=O)C(SC(C)(C)C)=CC1=O` (some centres not stated), the growth was 81.2% in assay [1]; 87.6% in assay [2]; 97.8% in assay [3]; 83.5% in [4]; 75.2% in [5]; 62.9% in assay [6]. Also, the growth in assay [7] was 73.3%; in assay [8], 82.4%; in assay [9] it was 100%; in assay [10], 77.6%; in [11] it was 57.8%; in [12] it was 82.3%. The growth in [13] was 78.3%; in assay [14], 74.5%; in assay [15] it was 85.3%; in assay [16], 85.1%; in assay [17], 89.9%; in [18] it was 90.3%. Besides, the growth in assay [19] is 88.9%.
As to `C=NNc1ccccc1`, the growth was 86.5% in [1]; 85.7% in assay [2]; 101% in assay [3]; 102% in [4]; 78.1% in assay [5]; 73.7% in assay [6]. Also, the growth in assay [7] was 84.3%; in assay [8], 103%; in [9], 100%; in assay [10], 100%; in assay [11], 75.8%; in assay [12], 126%. For the same compound, the growth in assay [13] was 66.8%; in assay [14], 105%; in assay [15], 92.3%; in assay [16] it was 100%; in assay [17] it was 101%; in assay [18] it was 98.3%. Further, the growth in [19] was 95.3%.
Consider `N=C(N)SCc1cccc2c(CSC(=N)N)cccc12`, for which the growth in assay [1] was 99.2%; in assay [2], 90.7%; in assay [3] it was 95.1%; in [4], 103%; in assay [6], 104%; in assay [7], 96.6%. In addition, the growth is 99.3% in assay [8]; 108% in assay [9]; 107% in [10]; 103% in [11]; 102% in assay [12]; 98.6% in assay [13]. The growth is 113% in [14]; 97.2% in assay [15]; 113% in assay [16]; 100% in assay [17]; 95.9% in assay [18]; 105% in assay [19].
Turning to `COc1ccc(C2=CN3CC=CCC3CC2=O)cc1` (configuration not stated), the growth in assay [1] was 106%; in assay [2], 113%; in assay [3], 87.8%; in [4], 108%; in assay [5], 92.1%; in assay [6], 66.9%. Further, the growth in [7] is 75%; in assay [8] it was 101%; in assay [9], 113%; in assay [10], 100%; in assay [11] it was 105%; in assay [12], 116%. The growth in assay [13] was 98.3%; in [14] it was 100%; in [15] it was 101%; in assay [16] it was 104%; in assay [17], 104%; in [18] it was 71.6%. In addition, the growth in assay [19] was 99.5%.
For the compound `CC1=NN(c2ccc(Cl)cc2)CC1(C)N=O` (configuration not stated), the growth in assay [1] is 88.4%; in assay [3], 95.8%; in assay [4], 95.9%; in [5], 83.3%; in assay [6], 44.5%; in assay [7], 99.9%. For the same compound, the growth in assay [8] is 73.1%; in assay [9], 67.3%; in assay [10], 83.9%; in assay [11] it was 40.1%; in assay [12], 68.5%; in assay [13] it was 78.3%. In addition, the growth in [14] was 32.7%; in assay [15] it was 94.9%; in assay [16], 101%; in [17] it was 91%; in assay [18], 90%; in assay [19], 64.9%.
On to `Cc1cc(C)c(-c2c(O)c(Br)c(-c3c(C)cc(C)c(Br)c3C)c(O)c2Br)c(C)c1Br`, for which the growth in assay [1] was 43.7%; in assay [2], 38.1%; in assay [3], 62%; in assay [4], 1.57% (active); in assay [5] it was -3.74% (active); in assay [6] it was -70.3% (active). The growth in [7] is 18.6%; in assay [8], 24.8%; in [10], 33.4%; in assay [11], 15.2%; in [12], -6.91% (active); in assay [13] it was -42.5% (active). The growth in assay [14] was -48.7% (active); in assay [15] it was 31%; in [16], -10.2% (active); in [17] it was 22.3%; in assay [18] it was -19% (active); in assay [19] it was 29.6%.
As for `COc1cc(C2Cc3ncccc3-c3[nH]c(=O)c4cccnc4c32)cc(OC)c1OC` (configuration not stated), the growth in assay [20] was 62.8%; in [2], 55.5%; in [3], 21.7%; in [4] it was 9.39% (active); in assay [5], 67.5%; in assay [6], -31% (active). Besides, the growth in [7] was 20.4%; in assay [8] it was 33%; in assay [9], -20% (active); in assay [10], 23%; in assay [11] it was 16.3%; in assay [12], 77.6%. In addition, the growth in [13] is 31%; in assay [14], 8.5% (active); in assay [15], 44.1%; in assay [16], 1.73% (active); in assay [17], -18.8% (active); in assay [18] it was 56.9%. Moreover, the growth in [19] was 10.3%.
On to `Oc1c(I)cc(-c2nc3ccccc3s2)cc1CN(Cc1ccccn1)Cc1ccccn1`, for which the growth in [20] was 10.5%; in assay [3], 15.7%; in assay [4], 1.59% (active); in assay [5], 0.23% (active); in assay [6] it was 4.12% (active); in [7], 4.74% (active). The growth was 2.78% (active) in assay [8]; 14.3% in assay [9]; 28.1% in [10]; 13.1% in assay [11]; 11.5% in assay [12]; 34.9% in assay [13]. In addition, the growth in [14] was 33.3%; in assay [15], 20.8%; in assay [16] it was 18.5%; in assay [17], 4.13% (active); in [18], 0.435% (active); in assay [19] it was -27.5% (active).
Consider `CS(=O)(=O)Nc1cc(-c2ccc3ncnc(Nc4ccc5c(cnn5Cc5cccnc5)c4)c3c2)cnc1Cl`, for which the growth in assay [20] was 76.4%; in assay [2] it was 68.7%; in assay [3], 51.2%; in assay [4], 79.8%; in [5], -10% (active); in assay [6], 44.2%. Also, the growth in assay [7] is 83.7%; in assay [8], 62.9%; in assay [9], 68.3%; in assay [10], 63.4%; in assay [11], 57.7%; in assay [12], 5.01% (active). Besides, the growth in assay [13] is 47.6%; in [14] it was 44.4%; in [15], 27.9%; in assay [16], 81.8%; in assay [17], 41.4%; in [18], 64.5%. Further, the growth in assay [19] was 41%.

(Values after PubChem BioAssay (NCI).)
